Source: PubChem BioAssay (NCI)
Compounds without any hit were thinned out: in the full panel of roughly 79,000, 15% have a hit. Calls of active or inactive are those of the source. No stated cut-off is given here; in the data, active means growth inhibition above about 70%; inactive means the rest.

Legend:
[1] = NCI Yeast Anticancer Drug Screen. Data for the rad52 strain (AID 147);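 further: 0% = growth of vehicle-treated control cultures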; details: S. cerevisiae rad52 mutant growth inhibition, active compounds read high
Procedure, shortened: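 Growth of repair-deficient yeast cells was compared between compound-treated and vehicle-treated cultures to give percent inhibition.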

[2] = NCI Yeast Anticancer Drug Screen. Data for the wt1 strain (AID 149);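 further: 0% = growth of vehicle-treated wt1 cultures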; details: S. cerevisiae wt1 strain (SPY 50644) growth inhibition, active compounds read high
Procedure, shortened: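 Growth inhibition read against vehicle controls after compound exposure of the wt1 yeast strain.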

[3] = NCI Yeast Anticancer Drug Screen. Data for the rad50EPP+ strain (AID 151);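 further: 0% = growth of vehicle-treated control cultures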; details: S. cerevisiae rad50 mutant strain, active compounds read high
Procedure, shortened: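 Measured: growth inhibition of rad50EPP+ yeast. Reference: vehicle-treated controls. Screen uses strains with defined genetic alterations in DNA damage repair or cell cycle control.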

[4] = NCI Yeast Anticancer Drug Screen. Data for the mgt1 strain (AID 153); details: S. cerevisiae mgt1 mutant growth inhibition, active compounds read high
Procedure, shortened: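 Compounds were applied to mgt1 mutant yeast, and growth was then compared against vehicle-treated control cultures to give percent inhibition.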

[5] = NCI Yeast Anticancer Drug Screen. Data for the rad50 strain (AID 155);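 further: 0% = growth of vehicle-only cultures of the same strain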; details: S. cerevisiae rad50 strain growth inhibition, active compounds read high
Procedure, shortened: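 Readout: growth inhibition relative to vehicle-treated cultures. Compound exposure was carried out in a genetically defined yeast strain deficient in DNA damage repair.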

[6] = NCI Yeast Anticancer Drug Screen. Data for the mec2-1 strain (AID 157); details: S. cerevisiae mec2-1 strain, active compounds read high
Procedure, shortened: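 Compounds were applied to mec2-1 yeast cells. Their growth was then compared with that of vehicle-treated cultures to give growth inhibition.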

[7] = NCI Yeast Anticancer Drug Screen. Data for the rad14 strain (AID 159);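 further: 0% = growth of vehicle-treated control cultures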; details: S. cerevisiae rad14 strain growth inhibition, active compounds read high
Procedure, shortened: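 Growth inhibition vs vehicle controls; genetically altered yeast strain (DNA damage repair defect) treated with test compounds.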

[8] = NCI Yeast Anticancer Drug Screen. Data for the sgs1 mgt1 strain (AID 161);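 further: 0% = growth of cultures given vehicle only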; details: S. cerevisiae sgs1 mgt1 strain, active compounds read high
Procedure, shortened: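 This yeast growth screen uses a strain with defined DNA-repair lesions; compound-treated growth is compared with vehicle-treated growth.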

[9] = NCI Yeast Anticancer Drug Screen. Data for the CLN2oe strain (AID 163);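 further: 0% = growth of vehicle-only control cultures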; details: S. cerevisiae CLN2oe strain, active compounds read high
Procedure, shortened: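 Cells of an engineered yeast line with disturbed cell-cycle regulation are treated with compound. Inhibition of growth is then calculated relative to the vehicle-treated reference.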

[10] = NCI Yeast Anticancer Drug Screen. Data for the cln2 rad14 strain (AID 165);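 further: 0% = growth equal to vehicle treated cultures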; details: S. cerevisiae cln2 rad14 strain, active compounds read high
Procedure, shortened: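 Strain: cln2 rad14 yeast, altered in cell cycle control and DNA damage repair. Read-out: growth inhibition vs vehicle.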

[11] = NCI Yeast Anticancer Drug Screen. Data for the bub3 strain (AID 167); details: S. cerevisiae bub3 mutant strain, active compounds read high
Procedure, shortened: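 Readout: yeast growth inhibition, expressed relative to vehicle-only wells. The test organism is a mutant strain from a panel with lesions in DNA repair or checkpoint genes.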

[12] = NCI Yeast Anticancer Drug Screen. Data for the wt2 strain (AID 169);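 further: 0% = growth of vehicle-treated yeast cultures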; details: S. cerevisiae wt2 strain growth inhibition, active compounds read high
Procedure, shortened: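 Growth of compound-treated yeast is measured and expressed as inhibition relative to vehicle-only controls.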

[13] = NCI Yeast Anticancer Drug Screen. Data for the mlh1 strain (AID 171);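 further: 0% = growth of vehicle-treated control cultures of the same strain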; details: S. cerevisiae mlh1 strain growth inhibition, active compounds read high
Procedure, shortened: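 Test agents were incubated with yeast bearing a defined DNA damage repair or cell cycle control alteration; values are growth inhibition normalised to vehicle-treated cultures.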

[14] = NCI Yeast Anticancer Drug Screen. Data for the sgs1 strain (AID 173);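 further: 0% = growth of vehicle-only control cultures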; details: S. cerevisiae sgs1 mutant, active compounds read high
Procedure, shortened: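 Strain with an altered DNA repair or cell cycle pathway exposed to compound. Growth then measured. Value = inhibition versus vehicle control.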

[15] = NCI Yeast Anticancer Drug Screen. Data for the mlh1 rad18 strain (AID 175); details: S. cerevisiae mlh1 rad18 strain growth inhibition, active compounds read high
Procedure, shortened: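 A repair-deficient yeast strain is exposed to test compound, and growth is scored relative to vehicle-treated controls.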

[16] = at 5.0 µM (retest, dose inferred, filed as 0.5)
[17] = at 50.0 µM (retest, dose inferred, filed as 5.0)

Measured: growth inhibition

N#CN1C2CCC1CC(=O)C2
inactive: [1]; at 1.2 µM -12% | [1]; at 3.7 µM -32% | [1]; at 11.0 µM -21% | [1]; at 33.0 µM -18% | [1]; at 100.0 µM -21% | [2]; at 1.2 µM -25% | [2]; at 3.7 µM -37% | [2]; at 11.0 µM -46% | [2]; at 33.0 µM -53% | [2]; at 100.0 µM -35% | [3]; at 1.2 µM -25% | [3]; at 3.7 µM -35% | [3]; at 11.0 µM -27% | [3]; at 33.0 µM -43% | [3]; at 100.0 µM -33% | [4]; at 1.2 µM -8% | [4]; at 3.7 µM -10% | [4]; at 11.0 µM -13% | [4]; at 33.0 µM -11% | [4]; at 100.0 µM -8% | [5]; at 1.2 µM 3% | [5]; at 3.7 µM 1% | [5]; [16] 66% | [5]; at 11.0 µM -34% | [5]; at 33.0 µM -40% | [5]; at 50.0 µM 66% | [5]; at 100.0 µM -24% | [6]; at 1.2 µM -27% | [6]; at 3.7 µM -36% | [6]; [16] 63% | [6]; at 11.0 µM -54% | [6]; at 33.0 µM -24% | [6]; at 50.0 µM 43.6% | [6]; at 100.0 µM -36% | [7]; at 1.2 µM -26% | [7]; at 3.7 µM -23% | [7]; at 11.0 µM -13% | [7]; at 33.0 µM -2% | [7]; at 100.0 µM 8% | [8]; [16] -5% | [8]; [17] -5% | [9]; at 1.2 µM 12% | [9]; at 3.7 µM 7% | [9]; at 11.0 µM -28% | [9]; at 33.0 µM -27% | [9]; at 100.0 µM -11% | [10]; [16] 50% | [10]; [17] 34% | [11]; at 1.2 µM 14% | [11]; at 3.7 µM 23% | [11]; [16] 39% | [11]; at 11.0 µM 15% | [11]; at 33.0 µM 27% | [11]; [17] 12% | [11]; at 50.0 µM 57.3% | [11]; at 100.0 µM 31% | [12]; at 1.2 µM -18% | [12]; at 3.7 µM -16% | [12]; at 11.0 µM -19% | [12]; at 33.0 µM -22% | [12]; at 100.0 µM -25% | [13]; at 1.2 µM -19% | [13]; at 3.7 µM -11% | [13]; at 11.0 µM -13% | [13]; at 33.0 µM -16% | [13]; at 100.0 µM -21% | [14]; at 1.2 µM -17% | [14]; at 3.7 µM -20% | [14]; at 11.0 µM -12% | [14]; at 33.0 µM -23% | [14]; at 100.0 µM -24% | [15]; at 50.0 µM 62.1%
active: [5]; [17] 99% | [6]; [17] 84% | [8]; at 50.0 µM 77.4% | [10]; at 50.0 µM 74.8% | [15]; [16] 75% | [15]; [17] 100%

COc1ccc(N=C2C(=O)Nc3ccc(Br)cc32)cc1
inactive: [1]; at 1.2 µM 14% | [1]; at 3.7 µM 15% | [1]; at 11.0 µM 18% | [1]; at 33.0 µM 23% | [1]; at 100.0 µM 17% | [2]; at 1.2 µM 8% | [2]; at 3.7 µM 15% | [2]; at 11.0 µM 9% | [2]; at 33.0 µM 14% | [2]; at 100.0 µM 15% | [3]; at 1.2 µM -9% | [3]; at 3.7 µM 1% | [3]; at 11.0 µM -11% | [3]; at 33.0 µM 6% | [3]; at 100.0 µM -20% | [4]; at 1.2 µM 8% | [4]; at 3.7 µM -24% | [4]; at 11.0 µM -5% | [4]; at 33.0 µM 2% | [4]; at 100.0 µM 1% | [5]; at 1.2 µM -14% | [5]; at 3.7 µM -14% | [5]; [16] 50% | [5]; at 11.0 µM -23% | [5]; at 33.0 µM -11% | [5]; [17] 61% | [5]; at 50.0 µM 13.8% | [5]; at 100.0 µM -5% | [6]; at 1.2 µM -19% | [6]; at 3.7 µM -13% | [6]; [16] 48% | [6]; at 11.0 µM -19% | [6]; at 33.0 µM -26% | [6]; [17] 61% | [6]; at 50.0 µM 10.7% | [6]; at 100.0 µM -20% | [7]; at 1.2 µM -22% | [7]; at 3.7 µM -25% | [7]; at 11.0 µM -26% | [7]; at 33.0 µM -28% | [7]; at 100.0 µM -30% | [8]; [16] -15% | [8]; [17] 23% | [8]; at 50.0 µM 28.9% | [9]; at 1.2 µM -7% | [9]; at 3.7 µM 23% | [9]; at 11.0 µM 19% | [9]; at 33.0 µM 23% | [9]; at 100.0 µM 1% | [10]; [16] 54% | [10]; [17] 37% | [10]; at 50.0 µM -7.9% | [11]; at 1.2 µM -7% | [11]; at 3.7 µM -7% | [11]; [16] 32% | [11]; at 11.0 µM -2% | [11]; at 33.0 µM 2% | [11]; at 100.0 µM 50% | [12]; at 1.2 µM 19% | [12]; at 3.7 µM 1% | [12]; at 11.0 µM 9% | [12]; at 33.0 µM 20% | [12]; at 100.0 µM 11% | [13]; at 1.2 µM 6% | [13]; at 3.7 µM -3% | [13]; at 11.0 µM -19% | [13]; at 33.0 µM -24% | [13]; at 100.0 µM -18% | [14]; at 1.2 µM 1% | [14]; at 3.7 µM -10% | [14]; at 11.0 µM -5% | [14]; at 33.0 µM -16% | [14]; at 100.0 µM -11% | [15]; [16] 47% | [15]; [17] 55% | [15]; at 50.0 µM 27%
active: [11]; [17] 85% | [11]; at 50.0 µM 82.4%
